# Laboratory results as given in PubChem BioAssay (NCI).
# This is part of a sample that, as a whole, favours compounds with a hit. Of some 79,000 tested, about 15% had one in any assay. Values without a mark were called inactive. The source made the active and inactive calls. No stated cut-off is given here; in the data, active means growth inhibition above about 70%; inactive means the rest.
# Columns and labels:
# [1] = NCI Yeast Anticancer Drug Screen. Data for the rad52 strain (AID 147);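 further: 0% = growth of vehicle-treated control cultures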; conditions: S. cerevisiae rad52 mutant growth inhibition, hits give high values
# In short: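 Screen used a yeast mutant impaired in DNA repair. After compound exposure, growth was measured. Values reflect inhibition compared with vehicle-treated cells.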
# [2] = NCI Yeast Anticancer Drug Screen. Data for the wt1 strain (AID 149);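 further: 0% = growth of vehicle-treated wt1 cultures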; conditions: S. cerevisiae wt1 strain (SPY 50644) growth inhibition, hits give high values
# In short: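 Vehicle-normalised growth inhibition; strain wt1; compound exposure.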
# [3] = NCI Yeast Anticancer Drug Screen. Data for the rad50EPP+ strain (AID 151);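 further: 0% = growth of vehicle-treated control cultures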; conditions: S. cerevisiae rad50 mutant strain, hits give high values
# In short: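 Exposing the rad50EPP+ strain to each compound, growth was compared with vehicle-only cultures to give inhibition.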
# [4] = NCI Yeast Anticancer Drug Screen. Data for the mgt1 strain (AID 153); conditions: S. cerevisiae mgt1 mutant growth inhibition, hits give high values
# In short: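 Genetically defined yeast (mgt1) treated with compound; inhibition of growth expressed against vehicle-treated controls.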
# [5] = NCI Yeast Anticancer Drug Screen. Data for the rad50 strain (AID 155);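 further: 0% = growth of vehicle-only cultures of the same strain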; conditions: S. cerevisiae rad50 strain growth inhibition, hits give high values
# In short: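 A DNA repair-deficient yeast mutant serves as the test organism; compound-induced growth inhibition is calculated against vehicle-treated cells.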
# [6] = NCI Yeast Anticancer Drug Screen. Data for the mec2-1 strain (AID 157); conditions: S. cerevisiae mec2-1 strain, hits give high values
# In short: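 Readout is yeast growth inhibition, normalised to vehicle-treated controls, in the mec2-1 strain exposed to compound.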
# [7] = NCI Yeast Anticancer Drug Screen. Data for the rad14 strain (AID 159);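 further: 0% = growth of vehicle-treated control cultures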; conditions: S. cerevisiae rad14 strain growth inhibition, hits give high values
# In short: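 Vehicle-treated cultures served as the baseline for growth inhibition of a DNA repair-mutant yeast strain exposed to each compound.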
# [8] = NCI Yeast Anticancer Drug Screen. Data for the sgs1 mgt1 strain (AID 161);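 further: 0% = growth of cultures given vehicle only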; conditions: S. cerevisiae sgs1 mgt1 strain, hits give high values
# In short: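 Percent growth inhibition was derived by comparing compound-exposed mutant yeast with vehicle-exposed cultures. The strain carries alterations in DNA damage repair.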
# [9] = NCI Yeast Anticancer Drug Screen. Data for the CLN2oe strain (AID 163);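 further: 0% = growth of vehicle-only control cultures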; conditions: S. cerevisiae CLN2oe strain, hits give high values
# In short: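 Values reflect how much compound exposure reduced yeast growth, referenced to vehicle-exposed cells. Assay organism is a strain with a defined genetic change affecting cell-cycle control.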
# [10] = NCI Yeast Anticancer Drug Screen. Data for the cln2 rad14 strain (AID 165);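 further: 0% = growth equal to vehicle treated cultures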; conditions: S. cerevisiae cln2 rad14 strain, hits give high values
# In short: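 Relative to vehicle controls, growth inhibition of compound-treated cln2 rad14 yeast was recorded.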
# [11] = NCI Yeast Anticancer Drug Screen. Data for the bub3 strain (AID 167); conditions: S. cerevisiae bub3 mutant strain, hits give high values
# In short: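 Inhibition values come from growth of compound-treated mutant yeast normalised to vehicle-treated controls.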
# [12] = NCI Yeast Anticancer Drug Screen. Data for the wt2 strain (AID 169);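 further: 0% = growth of vehicle-treated yeast cultures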; conditions: S. cerevisiae wt2 strain growth inhibition, hits give high values
# In short: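 Values express reduction in yeast growth under compound treatment, referenced to vehicle-treated cells.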
# [13] = NCI Yeast Anticancer Drug Screen. Data for the mlh1 strain (AID 171);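 further: 0% = growth of vehicle-treated control cultures of the same strain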; conditions: S. cerevisiae mlh1 strain growth inhibition, hits give high values
# In short: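 Steps: expose the defined-mutant yeast strain to compound; expose a parallel culture to vehicle; measure growth; express compound effect as inhibition relative to the vehicle culture.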
# [14] = NCI Yeast Anticancer Drug Screen. Data for the sgs1 strain (AID 173);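 further: 0% = growth of vehicle-only control cultures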; conditions: S. cerevisiae sgs1 mutant, hits give high values
# In short: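 Treat defined-mutant yeast with compound; measure growth; calculate inhibition relative to vehicle-treated cells.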
# [15] = NCI Yeast Anticancer Drug Screen. Data for the mlh1 rad18 strain (AID 175); conditions: S. cerevisiae mlh1 rad18 strain growth inhibition, hits give high values
# In short: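 Test agents were incubated with a yeast strain of defined genotype (DNA damage repair defect). Inhibition of growth was derived by comparison with vehicle-exposed cultures.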
# [16] = NCI Yeast Anticancer Drug Screen. Data for the rad18 strain (AID 177); conditions: S. cerevisiae rad18 mutant growth inhibition, hits give high values
# In short: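 A genetically defined yeast mutant impaired in DNA damage repair was treated with test compounds, then its growth was measured against cultures receiving vehicle alone.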
# [17] = at 5.0 µM (retest, dose inferred, filed as 0.5)
# [18] = at 50.0 µM (retest, dose inferred, filed as 5.0)
smiles,measurement,setting,value
CCC(C(=O)O)C1=C(c2ccccc2)CCc2ccccc21 (stereo unspecified),growth inhibition,[1]; at 1.2 µM,10%
same,growth inhibition,[1]; at 3.7 µM,29%
same,growth inhibition,[1]; at 11.0 µM,97% (active)
same,growth inhibition,[1]; at 33.0 µM,99% (active)
same,growth inhibition,[1]; at 100.0 µM,98% (active)
same,growth inhibition,[2]; at 1.2 µM,4%
same,growth inhibition,[2]; at 3.7 µM,20%
same,growth inhibition,[2]; at 11.0 µM,97% (active)
same,growth inhibition,[2]; at 33.0 µM,99% (active)
same,growth inhibition,[2]; at 100.0 µM,94% (active)
same,growth inhibition,[3]; at 1.2 µM,0%
same,growth inhibition,[3]; at 3.7 µM,2%
same,growth inhibition,[3]; at 11.0 µM,7%
same,growth inhibition,[3]; at 33.0 µM,26%
same,growth inhibition,[3]; at 100.0 µM,44%
same,growth inhibition,[4]; at 1.2 µM,7%
same,growth inhibition,[4]; at 3.7 µM,12%
same,growth inhibition,[4]; at 11.0 µM,90% (active)
same,growth inhibition,[4]; at 33.0 µM,99% (active)
same,growth inhibition,[4]; at 100.0 µM,80% (active)
same,growth inhibition,[5]; at 1.2 µM,10%
same,growth inhibition,[5]; at 3.7 µM,30%
same,growth inhibition,[5]; [17],23%
same,growth inhibition,[5]; at 11.0 µM,97% (active)
same,growth inhibition,[5]; at 33.0 µM,99% (active)
same,growth inhibition,[5]; [18],98% (active)
same,growth inhibition,[5]; at 50.0 µM,99.5% (active)
same,growth inhibition,[5]; at 100.0 µM,91% (active)
same,growth inhibition,[6]; at 1.2 µM,9%
same,growth inhibition,[6]; at 3.7 µM,28%
same,growth inhibition,[6]; [17],11%
same,growth inhibition,[6]; at 11.0 µM,95% (active)
same,growth inhibition,[6]; at 33.0 µM,99% (active)
same,growth inhibition,[6]; [18],99% (active)
same,growth inhibition,[6]; at 50.0 µM,99.5% (active)
same,growth inhibition,[6]; at 100.0 µM,98% (active)
same,growth inhibition,[7]; at 1.2 µM,12%
same,growth inhibition,[7]; at 3.7 µM,19%
same,growth inhibition,[7]; at 11.0 µM,96% (active)
same,growth inhibition,[7]; at 33.0 µM,99% (active)
same,growth inhibition,[7]; at 100.0 µM,90% (active)
same,growth inhibition,[8]; [17],6%
same,growth inhibition,[8]; [18],99% (active)
same,growth inhibition,[8]; at 50.0 µM,99.5% (active)
same,growth inhibition,[9]; at 1.2 µM,14%
same,growth inhibition,[9]; at 3.7 µM,23%
same,growth inhibition,[9]; at 11.0 µM,96% (active)
same,growth inhibition,[9]; at 33.0 µM,99% (active)
same,growth inhibition,[9]; at 100.0 µM,92% (active)
same,growth inhibition,[10]; [17],6%
same,growth inhibition,[10]; [18],98% (active)
same,growth inhibition,[10]; at 50.0 µM,98.8% (active)
same,growth inhibition,[11]; at 1.2 µM,6%
same,growth inhibition,[11]; at 3.7 µM,13%
same,growth inhibition,[11]; [17],-2%
same,growth inhibition,[11]; at 11.0 µM,93% (active)
same,growth inhibition,[11]; at 33.0 µM,99% (active)
same,growth inhibition,[11]; [18],97% (active)
same,growth inhibition,[11]; at 50.0 µM,99% (active)
same,growth inhibition,[11]; at 100.0 µM,94% (active)
same,growth inhibition,[12]; at 1.2 µM,6%
same,growth inhibition,[12]; at 3.7 µM,14%
same,growth inhibition,[12]; at 11.0 µM,96% (active)
same,growth inhibition,[12]; at 33.0 µM,98% (active)
same,growth inhibition,[12]; at 100.0 µM,99% (active)
same,growth inhibition,[13]; at 1.2 µM,9%
same,growth inhibition,[13]; at 3.7 µM,20%
same,growth inhibition,[13]; at 11.0 µM,96% (active)
same,growth inhibition,[13]; at 33.0 µM,99% (active)
same,growth inhibition,[13]; at 100.0 µM,93% (active)
same,growth inhibition,[14]; at 1.2 µM,7%
same,growth inhibition,[14]; at 3.7 µM,24%
same,growth inhibition,[14]; at 11.0 µM,97% (active)
same,growth inhibition,[14]; at 33.0 µM,99% (active)
same,growth inhibition,[14]; at 100.0 µM,99% (active)
same,growth inhibition,[15]; [17],52%
same,growth inhibition,[15]; [18],99% (active)
same,growth inhibition,[15]; at 50.0 µM,99.5% (active)
same,growth inhibition,[16]; at 1.2 µM,8%
same,growth inhibition,[16]; at 3.7 µM,27%
same,growth inhibition,[16]; at 11.0 µM,97% (active)
same,growth inhibition,[16]; at 33.0 µM,99% (active)
same,growth inhibition,[16]; at 100.0 µM,82% (active)
COC(=O)CSSCc1ccc([N+](=O)[O-])cc1,growth inhibition,[1]; at 1.2 µM,3%
same,growth inhibition,[1]; at 3.7 µM,19%
same,growth inhibition,[1]; at 11.0 µM,40%
same,growth inhibition,[1]; at 33.0 µM,75% (active)
same,growth inhibition,[1]; at 100.0 µM,98% (active)
same,growth inhibition,[2]; at 1.2 µM,-1%
same,growth inhibition,[2]; at 3.7 µM,-2%
same,growth inhibition,[2]; at 11.0 µM,3%
same,growth inhibition,[2]; at 33.0 µM,24%
same,growth inhibition,[2]; at 100.0 µM,83% (active)
same,growth inhibition,[3]; at 1.2 µM,-2%
same,growth inhibition,[3]; at 3.7 µM,13%
same,growth inhibition,[3]; at 11.0 µM,70% (active)
same,growth inhibition,[3]; at 33.0 µM,93% (active)
same,growth inhibition,[3]; at 100.0 µM,98% (active)
same,growth inhibition,[4]; at 1.2 µM,-1%
same,growth inhibition,[4]; at 3.7 µM,1%
same,growth inhibition,[4]; at 11.0 µM,16%
same,growth inhibition,[4]; at 33.0 µM,44%
same,growth inhibition,[4]; at 100.0 µM,98% (active)
same,growth inhibition,[5]; at 1.2 µM,4%
same,growth inhibition,[5]; at 3.7 µM,20%
same,growth inhibition,[5]; [17],15%
same,growth inhibition,[5]; at 11.0 µM,47%
same,growth inhibition,[5]; at 33.0 µM,85% (active)
same,growth inhibition,[5]; [18],97% (active)
same,growth inhibition,[5]; at 50.0 µM,97.3% (active)
same,growth inhibition,[5]; at 100.0 µM,97% (active)
same,growth inhibition,[6]; at 1.2 µM,-2%
same,growth inhibition,[6]; at 3.7 µM,2%
same,growth inhibition,[6]; [17],-8%
same,growth inhibition,[6]; at 11.0 µM,14%
same,growth inhibition,[6]; at 33.0 µM,37%
same,growth inhibition,[6]; [18],96% (active)
same,growth inhibition,[6]; at 50.0 µM,96% (active)
same,growth inhibition,[6]; at 100.0 µM,97% (active)
same,growth inhibition,[7]; at 1.2 µM,0%
same,growth inhibition,[7]; at 3.7 µM,8%
same,growth inhibition,[7]; at 11.0 µM,20%
same,growth inhibition,[7]; at 33.0 µM,48%
same,growth inhibition,[7]; at 100.0 µM,98% (active)
same,growth inhibition,[8]; [17],38%
same,growth inhibition,[8]; [18],97% (active)
same,growth inhibition,[8]; at 50.0 µM,94.7% (active)
same,growth inhibition,[9]; at 1.2 µM,-1%
same,growth inhibition,[9]; at 3.7 µM,-6%
same,growth inhibition,[9]; at 11.0 µM,7%
same,growth inhibition,[9]; at 33.0 µM,43%
same,growth inhibition,[9]; at 100.0 µM,95% (active)
same,growth inhibition,[10]; [17],-10%
same,growth inhibition,[10]; [18],89% (active)
same,growth inhibition,[10]; at 50.0 µM,93.6% (active)
same,growth inhibition,[11]; at 1.2 µM,1%
same,growth inhibition,[11]; at 3.7 µM,5%
same,growth inhibition,[11]; [17],43%
same,growth inhibition,[11]; at 11.0 µM,24%
same,growth inhibition,[11]; at 33.0 µM,71% (active)
same,growth inhibition,[11]; [18],98% (active)
same,growth inhibition,[11]; at 50.0 µM,96% (active)
same,growth inhibition,[11]; at 100.0 µM,97% (active)
same,growth inhibition,[12]; at 1.2 µM,1%
same,growth inhibition,[12]; at 3.7 µM,-3%
same,growth inhibition,[12]; at 11.0 µM,22%
same,growth inhibition,[12]; at 33.0 µM,34%
same,growth inhibition,[12]; at 100.0 µM,98% (active)
same,growth inhibition,[13]; at 1.2 µM,-4%
same,growth inhibition,[13]; at 3.7 µM,9%
same,growth inhibition,[13]; at 11.0 µM,31%
same,growth inhibition,[13]; at 33.0 µM,67%
same,growth inhibition,[13]; at 100.0 µM,99% (active)
same,growth inhibition,[14]; at 1.2 µM,-20%
same,growth inhibition,[14]; at 3.7 µM,-24%
same,growth inhibition,[14]; at 11.0 µM,33%
same,growth inhibition,[14]; at 33.0 µM,87% (active)
same,growth inhibition,[14]; at 100.0 µM,99% (active)
same,growth inhibition,[15]; [17],69%
same,growth inhibition,[15]; [18],98% (active)
same,growth inhibition,[15]; at 50.0 µM,94.4% (active)
same,growth inhibition,[16]; at 1.2 µM,-2%
same,growth inhibition,[16]; at 3.7 µM,19%
same,growth inhibition,[16]; at 11.0 µM,48%
same,growth inhibition,[16]; at 33.0 µM,83% (active)
same,growth inhibition,[16]; at 100.0 µM,97% (active)
